The list is not random: actives were taken first. Their share in the collection is about 12%.
Sfp inh = qHTS Assay for Inhibitors of Bacillus subtilis Sfp phosphopantetheinyl transferase (PPTase); Biochemical Sfp PPTase activity, qHTS; Potency, µM, usual class: inhibitors; 3.5% of 310,000 active;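 further: the enzyme is Sfp with the accession as filed and its product quenches rhodamine fluorescence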
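With Hepes-Na pH 7.6 buffer containing 10 mM MgCl2, Sfp (15 nM) modified BHQ-2-YbbR (12.5 uM) using rhodamine-CoA (5 uM). Two reads 30 minutes apart at 525/598 nm yielded each well's rate.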
JMJD2A Tudor = qHTS Assay for Inhibitors of JMJD2A-Tudor Domain; Lysine-specific demethylase 4A (Homo sapiens), O75164; AlphaScreen JMJD2A-Tudor / H3K4me3 peptide binding; Potency, µM (doses to about 114 µM), hits mostly inhibitors; 4.4% of 390,000 active; further: nearly all actives have a fitted effect of over 50% in size
Target sequence (O75164 whole entry, looked up, the tested form may be a part): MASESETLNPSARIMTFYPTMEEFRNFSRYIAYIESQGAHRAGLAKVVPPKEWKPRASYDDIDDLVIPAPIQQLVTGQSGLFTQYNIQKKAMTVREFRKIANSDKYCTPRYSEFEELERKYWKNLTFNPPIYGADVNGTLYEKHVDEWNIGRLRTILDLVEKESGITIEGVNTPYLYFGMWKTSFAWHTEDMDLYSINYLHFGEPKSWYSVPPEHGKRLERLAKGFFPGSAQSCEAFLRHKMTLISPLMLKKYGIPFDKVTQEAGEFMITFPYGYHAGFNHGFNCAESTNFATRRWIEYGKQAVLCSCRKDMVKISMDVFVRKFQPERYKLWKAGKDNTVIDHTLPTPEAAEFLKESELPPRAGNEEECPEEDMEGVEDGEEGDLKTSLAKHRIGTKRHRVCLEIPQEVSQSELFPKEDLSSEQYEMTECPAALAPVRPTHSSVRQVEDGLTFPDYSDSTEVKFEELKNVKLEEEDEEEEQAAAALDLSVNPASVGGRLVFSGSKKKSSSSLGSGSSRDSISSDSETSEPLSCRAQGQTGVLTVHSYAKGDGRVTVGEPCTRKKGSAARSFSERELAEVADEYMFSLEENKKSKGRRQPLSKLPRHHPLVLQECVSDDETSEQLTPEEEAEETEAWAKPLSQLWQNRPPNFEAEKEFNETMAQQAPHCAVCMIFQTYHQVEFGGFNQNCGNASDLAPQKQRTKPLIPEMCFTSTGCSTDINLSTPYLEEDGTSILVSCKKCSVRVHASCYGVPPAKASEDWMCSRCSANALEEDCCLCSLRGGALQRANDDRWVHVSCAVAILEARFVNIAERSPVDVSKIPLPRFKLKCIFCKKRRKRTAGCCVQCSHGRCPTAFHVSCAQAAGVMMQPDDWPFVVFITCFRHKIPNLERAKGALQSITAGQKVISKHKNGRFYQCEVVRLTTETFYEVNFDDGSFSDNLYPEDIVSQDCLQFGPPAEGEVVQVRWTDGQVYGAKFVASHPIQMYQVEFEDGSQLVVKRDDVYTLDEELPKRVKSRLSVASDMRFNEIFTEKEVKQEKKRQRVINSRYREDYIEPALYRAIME
BAZ2B inh = qHTS Assay for Inhibitors of BAZ2B; AlphaScreen BAZ2B-H3K14Ac peptide displacement; Potency, µM (top dose mostly 114 µM), hits mostly inhibitors; 4.4% of 360,000 active; AID 504333, 2011; further: nearly all actives have a fitted effect of over 60% in size
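Compounds, titrated to a top concentration of 110 uM, were incubated 30 min at room temperature with preformed BAZ2B/acetyl-K14 H3 peptide complex (50 nM each). Proximity signal was measured by AlphaScreen after 20 min with beads.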
HP1b chromo inh = HTS for Inhibitors of HP1-beta Chromodomain Interactions with Methylated Histone Tails | AlphaScreen HP1-beta / biotin-H3K9me3 peptide binding | Potency, µM (highest dose often 114 µM), hits mostly inhibitors | 0.56% of 390,000 active | AID 540317, 2011; further: nearly all actives have a fitted effect of over 70% in size
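AlphaScreen: HP1-beta (50 nM) preformed 30 min with biotin-H3(1-18)K9me3 peptide (50 nM) in PBS pH 7.4, 0.01% Tween-20. Compound added for 30 min at RT, then streptavidin donor/nickel chelate acceptor beads (10 ug/mL) for 30 min.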
G9a block = qHTS Assay for Inhibitors of Histone Lysine Methyltransferase G9a; Histone-lysine N-methyltransferase EHMT2 (Homo sapiens), Q96KQ7; G9a H3K9 monomethylation, AlphaScreen, 2 h; Potency, µM (doses to about 102 µM), hits mostly inhibitors; 8.8% of 350,000 active; AID 504332, 2011; further: nearly all actives have a fitted effect of over 75% in size
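Readings reflect AlphaScreen signal from monomethyl-H3K9 antibody detection. HMT at 20 nM; substrate b-H3K9 500 nM; cofactor SAM 20 uM; 2 h RT reaction; compounds tested as titrations in qHTS with 15 min preincubation.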
L3MBTL1 inh = qHTS Assay for the Inhibitors of L3MBTL1. Lethal(3)malignant brain tumor-like protein 1 (Homo sapiens), Q9Y468. 0.66% of 230,000 active. AlphaScreen L3MBTL1–H3K9me1 peptide binding. Potency, µM (top dose mostly 57.1 µM), hits mostly inhibitors; further: nearly all actives have a fitted effect of over 60% in size
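First, the protein-peptide complex forms for 30 min at room temperature (L3MBTL1 50 nM, biotinylated H3K9me1 peptide 75 nM). Next, compounds are pin-transferred and incubated 30 min. Finally, AlphaScreen beads are added and read after 30 min.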
Of the large screens only hits and unclear results are named; the others gave an inactive call. The call rests on the fitted dose curve; in most records, active means well fitted curve in the direction sought with a large enough effect; inconclusive means small, poorly fitted or top-dose-only effect, or another doubt; inactive means no such curve, though single readings can be large; an effect the other way counts as inactive or inconclusive.

O=C1/C(=N\S(=O)(=O)c2cccs2)C([n+]2ccccc2)=C([O-])c2ccccc21	BAZ2B inh inconclusive (no result: L3MBTL1 inh)
CCN1CCSc2ccc(C(=O)NCc3ccccc3C)cc21	JMJD2A Tudor inconclusive, BAZ2B inh inconclusive, G9a block 71µM
COC(=O)Cc1c(C)c2ccc3c(c2oc1=O)CN(Cc1ccccc1OC)CO3	JMJD2A Tudor inconclusive (no result: Sfp inh, L3MBTL1 inh)
COC(=O)c1ccc(C2/C(=C(/O)c3ccc(OC)cc3)C(=O)C(=O)N2CC2CCCO2)cc1 (configuration not stated)	none
O=C(O)CC/C(=C\c1cc([N+](=O)[O-])ccc1Cl)c1nc2ccccc2s1	none
CCOc1cc(N2CCOCC2)c(OCC)cc1NC(=O)COc1ccccc1[N+](=O)[O-]	none
CCOC(=O)COc1c(Cl)cc(C2NC(=S)NC(c3ccccc3)=C2C(C)=O)cc1OC (configuration not stated)	none
CCOC(=O)N1CCC(NC(=O)c2ccc3c(c2)N(Cc2ccccc2)C(=O)c2ccccc2S3(=O)=O)CC1	G9a block inconclusive (no result: Sfp inh, L3MBTL1 inh)
COc1ccccc1N1CCN(C(c2ccccc2)c2nnnn2Cc2ccccc2)CC1 (configuration not stated)	none (no result: Sfp inh, BAZ2B inh, G9a block, L3MBTL1 inh)
CC1CCc2c(sc(NC(=O)COC(=O)C3CCCO3)c2C#N)C1 (configuration not stated)	none (no result: L3MBTL1 inh)
O=C1N(Cc2cccc(Cl)c2)C[C@@H]2C[C@@H](c3ccccn3)N3CCC[C@@]123	Sfp inh 50µM, BAZ2B inh 79µM, G9a block 25µM
CCC(C)NC(=O)c1ccc2c(c1)nc1n2CCCCC1 (configuration not stated)	none (no result: Sfp inh, L3MBTL1 inh)
O=C(c1ccc(NS(=O)(=O)c2ccccc2)cc1)N1CCN(Cc2ccc3c(c2)OCO3)CC1	G9a block 50.1µM
CCOCCCn1c(SCC(=O)Nc2ccccc2OC)nc2c(oc3ccccc32)c1=O	none (no result: Sfp inh, L3MBTL1 inh)
CC(C)=CCC/C(C)=C/CO/N=C1/C[C@@H](O)[C@@H](O)[C@@H]2[C@@H]3C(=O)N(C[C@@H]4CCCO4)C(=O)[C@H]3CC[C@H]12	none (no result: JMJD2A Tudor, BAZ2B inh, HP1b chromo inh, G9a block, L3MBTL1 inh)
Cc1ccc(NC(=O)CC2Oc3ccc(C)cc3NC2=O)cc1 (configuration not stated)	G9a block inconclusive (no result: L3MBTL1 inh)
O=c1c2oc3ccccc3c2n(Cc2ccccc2Cl)c(=O)n1Cc1ccc2c(c1)OCO2	BAZ2B inh inconclusive (no result: Sfp inh, L3MBTL1 inh)
CCOC(=O)c1[nH]c2ccc(OC)cc2c1NC(=O)c1ccc(OC)c(OC)c1	G9a block 50.1µM
COc1ccccc1N1CCN(CCN2C(=O)CC(=C3c4ccccc4-c4ccccc43)C2=O)CC1	JMJD2A Tudor 31.6µM (no result: Sfp inh, BAZ2B inh, G9a block, L3MBTL1 inh)
O=C(Nc1ccc(C(=O)O)cc1)/C(=C\c1ccco1)NC(=O)c1ccco1	G9a block 50µM (no result: L3MBTL1 inh)
COc1ccc(NC(=O)Cn2c(=O)n(Cc3ccco3)c(=O)c3sc4ccccc4c32)cc1Cl	none (no result: Sfp inh, L3MBTL1 inh)
CCOC(=O)c1ccc(NC(=O)c2nc(S(=O)(=O)Cc3ccccc3)ncc2Cl)cc1	Sfp inh inconclusive, G9a block 22µM (no result: L3MBTL1 inh)
COCCNS(=O)(=O)c1cc(C)c(C)cc1C	none
NC(=O)CSc1nnc(-c2ccc(S(=O)(=O)N3CCCC3)cc2)o1	G9a block 11µM
Cc1cccc(Nc2nc(-c3ccncc3)cs2)c1	G9a block inconclusive (no result: L3MBTL1 inh)
CC(C)C[C@@H](NC(=O)[C@H](Cc1ccccc1)NC(=O)c1cnccn1)B(O)O	none (no result: JMJD2A Tudor, BAZ2B inh, HP1b chromo inh, L3MBTL1 inh)
CCN(CC)CCNC(=O)C(=O)NCC(c1cccnc1)N1CCN(c2ccccc2)CC1 (configuration not stated)	none (no result: Sfp inh, L3MBTL1 inh)
COc1cccc(NC(=O)CNC(=O)Cn2c(C)cc3ccccc3c2=O)c1	none (no result: Sfp inh, L3MBTL1 inh)
Cc1c(C(=O)Nc2ccccc2[N+](=O)[O-])csc1-c1ccccc1	JMJD2A Tudor inconclusive, BAZ2B inh 11.2µM, HP1b chromo inh 28.2µM, G9a block 25.1µM, L3MBTL1 inh inconclusive
CSc1ccc(CNC(=O)C2CCCN(S(=O)(=O)N(C)c3ccc(F)cc3)C2)cc1 (configuration not stated)	none (no result: Sfp inh, L3MBTL1 inh)
CC(=O)Nc1ccc(C(=O)N/N=C/c2cc(Br)cc(Br)c2O)cc1	JMJD2A Tudor 56.2µM, HP1b chromo inh inconclusive
CCN(c1ccccc1)S(=O)(=O)c1ccc(NC(=S)NC(=O)c2cccs2)cc1	Sfp inh inconclusive
Cc1cccc(N2CCN(C(=O)C3CCN(C(=O)c4cc5sccc5n4C)CC3)CC2)c1C	JMJD2A Tudor inconclusive, BAZ2B inh 22.4µM, G9a block inconclusive (no result: Sfp inh, L3MBTL1 inh)
COc1ccc(/C=C/C(=O)N2CCC(c3nc4ccccc4o3)CC2)cc1OC	none (no result: Sfp inh, L3MBTL1 inh)
COc1ccc(NC(=O)Cn2cc(C(=O)c3ccccc3OC)c(=O)c3ccc(C)nc32)cc1OC	BAZ2B inh inconclusive (no result: Sfp inh, L3MBTL1 inh)
CC(=O)OCC(=O)c1ccc2ccn(C(C)=O)c2c1	none
O=C(CSc1nnc2c(n1)[nH]c1ccccc12)NCc1ccco1	Sfp inh 40µM, BAZ2B inh inconclusive, G9a block 10µM
O=C(CCc1nc2ccccc2c(=O)[nH]1)NCC(=O)Nc1ccc(F)c(F)c1	none (no result: Sfp inh)
COc1ccc(-c2nc(SCC(=O)NC(C)CCc3ccccc3)n[nH]2)cc1 (configuration not stated)	none (no result: Sfp inh, L3MBTL1 inh)
CCCS(=O)(=O)Nc1ccc(N2CCCCC2)c(S(=O)(=O)Nc2ccccc2OC)c1	G9a block 11µM (no result: Sfp inh)
O=[N+]([O-])c1cc(Cl)cc(/C=N\Nc2ccccn2)c1O	JMJD2A Tudor 10µM, BAZ2B inh 4.5µM, HP1b chromo inh 10µM, G9a block inconclusive
CC(=O)c1cccc(NC(=S)NC(=O)Cc2ccccc2)c1	BAZ2B inh inconclusive, G9a block 22µM
